# PubChem BioAssay (EPA / NIEHS)
# The source holds several records for some structures; these can differ, active in one and inactive in another. The source made the active and inactive calls. How the source made its calls: active means hit-call score of the fitted dose curve at least 0.9, where 1 is the maximum; inactive means score below 0.9.
# Assays:
# Conditions in all cases: mRNA level, 48 h; actives raise or lower the signal
# [1] = read-out: Tumor necrosis factor receptor superfamily member 6 (Homo sapiens) (UniProt P25445); assay: LTEA_HepaRG_FAS: Life Technologies and Expression Analysis (LTEA) Assay for Fas cell surface death receptor (FAS) using HepaRG (AID 2283447)
# In short: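 Differentiated human HepaRG cells, pre-cultured 48 h, were exposed in duplicate for 48 h to 8-point half-log concentrations (top 100 uM, 0.5% DMSO) in serum-free induction medium; FAS mRNA measured by qRT-PCR, normalized to ACTB/GAPDH/POLR2A, bidirectional fit versus DMSO.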
# [2] = read-out: Fatty acid synthase (Homo sapiens) (UniProt P49327); assay: LTEA_HepaRG_FASN: Life Technologies and Expression Analysis (LTEA) Assay for Fatty Acid Synthase (FASN) using HepaRG (AID 2283448)
# In short: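 HepaRG, 48 h exposure, 8-pt half-log series top 100 uM, 0.5% DMSO vehicle, duplicates. Readout: FASN transcript by Fluidigm qRT-PCR; housekeeping-normalized; bidirectional curve fit vs DMSO baseline.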
# [3] = read-out: Cyclin D2 (CCND2), CCND2 (gene 894); assay: LTEA_HepaRG_CCND2: Life Technologies and Expression Analysis (LTEA) Assay for Cyclin D2 (CCND2) using HepaRG (AID 2283449);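 further: CCND2 transcript measured by TaqMan qRT-PCR and normalised to three housekeeping genes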
# In short: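 In this HepaRG study, an eight-point concentration series (max 100 uM, 0.5% DMSO) is applied for 48 h. CCND2 mRNA change is derived by qRT-PCR normalised to ACTB, GAPDH and POLR2A.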
# [4] = read-out: Cyclin Dependent Kinase Inhibitor 1A (CDKN1A), CDKN1A (gene 1026); assay: LTEA_HepaRG_CDKN1A: Life Technologies and Expression Analysis (LTEA) Assay for Cyclin Dependent Kinase Inhibitor 1A (CDKN1A) using HepaRG (AID 2283450)
# In short: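 Differentiated human HepaRG cells, pre-cultured 48 h, were exposed in duplicate for 48 h in serum-free induction medium to eight half-log concentrations up to 100 uM (0.5% DMSO). CDKN1A mRNA was measured by qRT-PCR, normalized to ACTB/GAPDH/POLR2A, bidirectionally fitted versus DMSO.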
# [5] = read-out: Cyclin D1 (CCND1), CCND1 (gene 595); assay: LTEA_HepaRG_CCND1: Life Technologies and Expression Analysis (LTEA) Assay for Cyclin D1 (CCND1) using HepaRG (AID 2283451)
# In short: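 Differentiated human HepaRG cells in serum-free induction medium were exposed 48 h to eight half-log concentrations up to 100 uM in 0.5% DMSO; mRNA quantified by TaqMan qRT-PCR, normalized to ACTB, GAPDH, POLR2A, fitted bidirectionally versus DMSO.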
# [6] = read-out: catalase (CAT), CAT (gene 847); assay: LTEA_HepaRG_CAT: Life Technologies and Expression Analysis (LTEA) Assay for catalase (CAT) using HepaRG (AID 2283452)
# In short: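 Differentiated HepaRG cells in serum-free induction medium were dosed 48 h in duplicate, eight half-log concentrations from 100 uM in 0.5% DMSO. Transcript measured by TaqMan qRT-PCR, normalised to ACTB/GAPDH/POLR2A, fitted bidirectionally against DMSO.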
# [7] = read-out: flavin-containing dimethylaniline monooxygenases 3 (FMO3), FMO3 (gene 2328); assay: LTEA_HepaRG_FMO3: Life Technologies and Expression Analysis (LTEA) Assay for flavin-containing dimethylaniline monooxygenases 3 (FMO3) using HepaRG (AID 2283453)
# In short: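 Eight-point concentration-response in serum-free HepaRG cultures (top 100 uM, 0.5% DMSO, 48 h). Read-out: FMO3 mRNA level normalized to three endogenous control genes, fitted bidirectionally versus vehicle.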
# [8] = read-out: Cytochrome P450 (CYP1A1), CYP1A1 (gene 1543); assay: LTEA_HepaRG_CYP1A1: Life Technologies and Expression Analysis (LTEA) Assay for Cytochrome P450 (CYP1A1) using HepaRG (AID 2283454)
# In short: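 Differentiated HepaRG cells in serum-free induction medium were exposed in duplicate for 48 h to eight half-log concentrations up to 100 uM in 0.5% DMSO. CYP1A1 mRNA was quantified by TaqMan qRT-PCR, normalized to ACTB, GAPDH and POLR2A.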
# [9] = read-out: CFLAR gene, CFLAR (gene 8837); assay: LTEA_HepaRG_CFLAR: Life Technologies and Expression Analysis (LTEA) Assay for CFLAR gene using HepaRG (AID 2283455)
# In short: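 Gain- or loss-of-signal changes in CFLAR transcript were fitted bidirectionally relative to 0.5% DMSO. Cells (HepaRG, duplicate wells) were dosed for 48 h across eight half-log concentrations topping at 100 uM; quantitation by TaqMan qRT-PCR.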
# [10] = read-out: Forkhead box O1 (FOXO1), FOXO1 (gene 2308); assay: LTEA_HepaRG_FOXO1: Life Technologies and Expression Analysis (LTEA) Assay for Forkhead box O1 (FOXO1) using HepaRG (AID 2283456)
# In short: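 Using one lot of HepaRG hepatic cells kept in 0.5% DMSO, the team applied test chemicals in duplicate, half-log dilutions from 100 uM, for 48 h. Expression, normalised to ACTB/GAPDH/POLR2A, was compared with vehicle in either direction.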
# [11] = read-out: growth arrest and DNA damage 45 (GADD45A), GADD45A (gene 1647); assay: LTEA_HepaRG_GADD45A: Life Technologies and Expression Analysis (LTEA) Assay for growth arrest and DNA damage 45 (GADD45A) using HepaRG (AID 2283458)
# In short: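 HepaRG, 48 h exposure, 8 conc. (top 100 uM, half-log steps), 0.5% DMSO vehicle, duplicates. Read-out: qRT-PCR mRNA level, housekeeping-normalized (ACTB/GAPDH/POLR2A). Curves fit bidirectionally vs DMSO baseline.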
# [12] = read-out: Forkhead box O3 (FOXO3), FOXO3 (gene 2309); assay: LTEA_HepaRG_FOXO3: Life Technologies and Expression Analysis (LTEA) Assay for Forkhead box O3 (FOXO3) using HepaRG (AID 2283459)
# In short: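 Gene-expression endpoint: FOXO3 transcript level by qRT-PCR in HepaRG cultures treated 48 h with chemicals up to 100 uM (half-log, 0.5% DMSO vehicle).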
# [13] = read-out: ABC Transporter (ABCB1), ABCB1 (gene 5243); assay: LTEA_HepaRG_ABCB1: Life Technologies and Expression Analysis (LTEA) Assay for ABC Transporter (ABCB1) using HepaRG (AID 2283460)
# In short: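 Human liver HepaRG line treated 48 h with up to 100 uM compound (eight half-log points, 0.5% DMSO); ABCB1 mRNA change fitted bidirectionally against DMSO controls.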
# [14] = read-out: growth arrest and DNA damage 45 (GADD45B), GADD45B (gene 4616); assay: LTEA_HepaRG_GADD45B: Life Technologies and Expression Analysis (LTEA) Assay for growth arrest and DNA damage 45 (GADD45B) using HepaRG (AID 2283461)
# In short: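 Differentiated HepaRG cells, plated 48 h then switched to serum-free induction medium, were exposed 48 h in duplicate to eight half-log concentrations from 100 uM in 0.5% DMSO; mRNA quantified by qRT-PCR, normalized to ACTB/GAPDH/POLR2A, bidirectional fit versus DMSO.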
# [15] = read-out: ABC Transporter (ABCC3), ABCC3 (gene 8714); assay: LTEA_HepaRG_ABCC3: Life Technologies and Expression Analysis (LTEA) Assay for ABC Transporter (ABCC3) using HepaRG (AID 2283462)
# In short: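 HepaRG cells in serum-free induction medium were exposed for 48 h in duplicate to 8-point half-log concentrations topping at 100 uM in 0.5% DMSO. ABCC3 mRNA was measured by qRT-PCR normalized to ACTB, GAPDH and POLR2A, with bidirectional fitting versus DMSO.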
# [16] = read-out: ABC Transporter (ABCB11), ABCB11 (gene 8647); assay: LTEA_HepaRG_ABCB11: Life Technologies and Expression Analysis (LTEA) Assay for ABC Transporter (ABCB11) using HepaRG (AID 2283463)
# In short: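 Using HepaRG cultures held in 0.5% DMSO, chemicals were tested at half-log dilutions from 100 uM for 48 h. Induction or suppression of ABCB11 mRNA, normalized to ACTB, GAPDH and POLR2A, was fitted bidirectionally against vehicle.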
# [17] = read-out: ABC Transporter (ABCC2), ABCC2 (gene 1244); assay: LTEA_HepaRG_ABCC2: Life Technologies and Expression Analysis (LTEA) Assay for ABC Transporter (ABCC2) using HepaRG (AID 2283464)
# In short: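 HepaRG cells were plated 48 h, switched to serum-free induction medium, then exposed in duplicate for 48 h to 8 concentrations (top 100 uM, half-log steps, 0.5% DMSO). ABCC2 mRNA was measured by qRT-PCR normalized to ACTB/GAPDH/POLR2A; bidirectional fitting versus DMSO.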
# [18] = read-out: Broad substrate specificity ATP-binding cassette transporter ABCG2 (Homo sapiens) (UniProt Q9UNQ0); assay: LTEA_HepaRG_ABCG2: Life Technologies and Expression Analysis (LTEA) Assay for ABC Transporter (ABCG2) using HepaRG (AID 2283465)
# In short: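 Gene expression of ABCG2 in HepaRG liver cells is quantified by qRT-PCR following 48 h exposure across an eight-point series topping at 100 uM. Values come from bidirectional fitting relative to DMSO vehicle.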
# [19] = read-out: ATP-citrate lyase (ACLY), ACLY (gene 47); assay: LTEA_HepaRG_ACLY: Life Technologies and Expression Analysis (LTEA) Assay for ATP-citrate lyase (ACLY) using HepaRG (AID 2283466)
# In short: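 ACLY expression changes in human HepaRG liver cells are quantified by qRT-PCR after 48 h exposure to test chemicals (maximum 100 uM, half-log steps). Values are fitted in both directions relative to 0.5% DMSO vehicle.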
# Chain of Fatty acid synthase (Homo sapiens) (P49327 whole entry, looked up): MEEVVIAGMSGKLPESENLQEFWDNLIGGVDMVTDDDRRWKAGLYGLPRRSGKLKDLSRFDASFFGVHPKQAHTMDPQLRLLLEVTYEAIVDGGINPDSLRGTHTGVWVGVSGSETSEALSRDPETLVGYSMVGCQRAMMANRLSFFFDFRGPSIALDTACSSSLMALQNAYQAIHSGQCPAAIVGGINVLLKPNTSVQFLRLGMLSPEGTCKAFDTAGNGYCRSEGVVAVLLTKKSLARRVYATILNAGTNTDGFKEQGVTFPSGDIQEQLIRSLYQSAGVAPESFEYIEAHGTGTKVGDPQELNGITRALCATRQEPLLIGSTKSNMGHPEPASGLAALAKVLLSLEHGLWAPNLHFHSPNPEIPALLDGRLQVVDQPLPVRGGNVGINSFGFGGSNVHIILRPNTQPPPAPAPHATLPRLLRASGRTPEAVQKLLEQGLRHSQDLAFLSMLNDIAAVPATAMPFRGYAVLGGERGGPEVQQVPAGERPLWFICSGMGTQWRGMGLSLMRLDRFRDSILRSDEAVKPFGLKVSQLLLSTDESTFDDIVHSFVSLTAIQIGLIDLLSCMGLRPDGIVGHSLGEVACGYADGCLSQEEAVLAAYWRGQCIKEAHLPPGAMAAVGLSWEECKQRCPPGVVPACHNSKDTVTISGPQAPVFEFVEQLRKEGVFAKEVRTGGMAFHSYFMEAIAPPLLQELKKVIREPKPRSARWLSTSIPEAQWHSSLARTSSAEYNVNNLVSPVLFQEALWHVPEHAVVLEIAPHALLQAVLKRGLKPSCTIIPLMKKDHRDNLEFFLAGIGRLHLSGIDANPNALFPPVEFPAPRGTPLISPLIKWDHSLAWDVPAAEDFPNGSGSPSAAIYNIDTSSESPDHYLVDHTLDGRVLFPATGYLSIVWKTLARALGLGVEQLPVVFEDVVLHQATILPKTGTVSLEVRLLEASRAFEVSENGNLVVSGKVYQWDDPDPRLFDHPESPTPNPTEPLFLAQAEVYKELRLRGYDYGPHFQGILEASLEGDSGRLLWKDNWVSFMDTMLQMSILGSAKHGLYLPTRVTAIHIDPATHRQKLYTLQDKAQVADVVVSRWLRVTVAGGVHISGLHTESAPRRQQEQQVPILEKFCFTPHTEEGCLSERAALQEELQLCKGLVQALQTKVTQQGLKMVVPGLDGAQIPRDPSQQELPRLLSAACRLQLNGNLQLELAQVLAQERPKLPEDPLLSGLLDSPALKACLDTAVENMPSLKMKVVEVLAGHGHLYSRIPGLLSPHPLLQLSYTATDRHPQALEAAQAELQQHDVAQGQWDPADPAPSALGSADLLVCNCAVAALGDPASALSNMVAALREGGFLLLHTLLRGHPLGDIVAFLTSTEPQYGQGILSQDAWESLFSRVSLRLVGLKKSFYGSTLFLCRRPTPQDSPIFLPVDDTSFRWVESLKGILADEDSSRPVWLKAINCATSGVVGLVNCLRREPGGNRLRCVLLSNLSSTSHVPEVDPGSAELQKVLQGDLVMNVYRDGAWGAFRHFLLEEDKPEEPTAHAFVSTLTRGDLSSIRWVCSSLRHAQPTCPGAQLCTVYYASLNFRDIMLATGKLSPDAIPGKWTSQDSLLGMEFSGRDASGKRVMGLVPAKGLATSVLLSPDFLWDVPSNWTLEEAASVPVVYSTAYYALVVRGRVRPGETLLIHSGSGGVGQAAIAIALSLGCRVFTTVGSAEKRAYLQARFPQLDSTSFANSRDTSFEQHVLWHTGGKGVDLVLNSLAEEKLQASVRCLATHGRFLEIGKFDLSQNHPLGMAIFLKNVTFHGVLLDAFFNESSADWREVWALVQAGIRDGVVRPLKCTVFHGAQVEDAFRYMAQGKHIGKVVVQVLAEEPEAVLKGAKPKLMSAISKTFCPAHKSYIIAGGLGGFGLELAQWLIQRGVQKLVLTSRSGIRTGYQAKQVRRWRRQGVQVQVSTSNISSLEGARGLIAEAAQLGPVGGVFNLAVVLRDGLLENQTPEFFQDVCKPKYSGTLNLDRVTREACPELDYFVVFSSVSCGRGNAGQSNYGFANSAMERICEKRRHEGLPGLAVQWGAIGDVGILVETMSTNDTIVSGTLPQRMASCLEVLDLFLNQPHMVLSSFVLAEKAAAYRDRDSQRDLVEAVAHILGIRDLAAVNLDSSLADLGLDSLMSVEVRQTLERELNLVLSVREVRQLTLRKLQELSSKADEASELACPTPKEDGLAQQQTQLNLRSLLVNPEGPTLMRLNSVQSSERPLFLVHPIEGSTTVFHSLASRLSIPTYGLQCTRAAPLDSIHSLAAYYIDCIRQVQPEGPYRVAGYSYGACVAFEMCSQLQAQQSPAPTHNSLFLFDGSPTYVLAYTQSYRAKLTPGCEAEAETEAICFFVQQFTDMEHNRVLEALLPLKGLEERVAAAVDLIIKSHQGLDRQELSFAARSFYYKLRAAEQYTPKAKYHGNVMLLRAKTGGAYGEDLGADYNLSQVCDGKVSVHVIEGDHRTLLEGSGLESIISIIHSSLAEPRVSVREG
# Chain of Broad substrate specificity ATP-binding cassette transporter ABCG2 (Homo sapiens) (Q9UNQ0 whole entry, looked up): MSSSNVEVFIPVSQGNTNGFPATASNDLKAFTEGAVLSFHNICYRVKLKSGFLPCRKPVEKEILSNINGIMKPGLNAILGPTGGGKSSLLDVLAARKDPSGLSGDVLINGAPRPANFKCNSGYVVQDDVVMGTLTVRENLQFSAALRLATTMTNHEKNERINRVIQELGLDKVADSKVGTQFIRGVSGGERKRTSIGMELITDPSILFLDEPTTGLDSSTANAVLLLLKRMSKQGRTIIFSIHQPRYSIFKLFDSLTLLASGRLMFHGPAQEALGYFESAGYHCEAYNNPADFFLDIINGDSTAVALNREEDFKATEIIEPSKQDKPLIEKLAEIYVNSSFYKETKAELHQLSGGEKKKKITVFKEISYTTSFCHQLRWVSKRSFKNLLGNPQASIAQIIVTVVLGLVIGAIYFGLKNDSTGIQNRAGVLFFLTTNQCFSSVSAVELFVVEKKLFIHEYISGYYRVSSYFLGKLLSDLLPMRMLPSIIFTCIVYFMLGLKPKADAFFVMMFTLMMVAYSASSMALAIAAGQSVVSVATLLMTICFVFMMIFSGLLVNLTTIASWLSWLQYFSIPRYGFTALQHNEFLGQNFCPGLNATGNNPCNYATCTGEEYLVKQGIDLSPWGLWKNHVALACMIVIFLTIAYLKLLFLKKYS
structure (smiles),measurement,setting,value
O=[N+]([O-])c1ccc(O)cc1,outcome,[1],inactive
same,outcome,[2],inactive
same,outcome,[3],inactive
same,outcome,[4],inactive
same,outcome,[5],inactive
same,outcome,[6],inactive
same,outcome,[7],inactive
same,AC50,[8],78.2 µM (active)
same,outcome,[8],inactive
same,outcome,[9],inactive
same,outcome,[10],inactive
same,outcome,[11],inactive
same,outcome,[12],inactive
same,outcome,[13],inactive
same,outcome,[14],inactive
same,outcome,[15],inactive
same,outcome,[16],inactive
same,outcome,[17],inactive
same,outcome,[18],inactive
same,outcome,[19],inactive
OC1CCC(C2CCCCC2)CC1 (stereo not given),outcome,[1],inactive
same,outcome,[2],inactive
same,outcome,[3],inactive
same,outcome,[4],inactive
same,outcome,[5],inactive
same,outcome,[6],inactive
same,outcome,[7],inactive
same,outcome,[8],inactive
same,outcome,[9],inactive
same,outcome,[11],inactive
same,outcome,[12],inactive
same,outcome,[13],inactive
same,outcome,[14],inactive
same,outcome,[15],inactive
same,outcome,[16],inactive
same,outcome,[17],inactive
same,outcome,[18],inactive
same,outcome,[19],inactive
CC(C)(C)c1cc(C(C)(C)C)c(O)c(C(C)(C)C)c1,outcome,[1],inactive
same,AC50,[2],50 µM (active)
same,outcome,[3],inactive
same,outcome,[4],inactive
same,outcome,[5],inactive
same,outcome,[6],inactive
same,outcome,[7],inactive
same,outcome,[8],inactive
same,outcome,[9],inactive
same,outcome,[11],inactive
same,outcome,[12],inactive
same,outcome,[13],inactive
same,outcome,[14],inactive
same,outcome,[16],inactive
same,AC50,[17],50 µM (active)
same,AC50,[18],20.9 µM (active)
same,outcome,[19],inactive
